Assay outcomes as filed in PubChem.
ABHD5 PLIN5 PPI – inhibitors of human ABHD5-perilipin-5 interaction; inhibition, % at 4 µM; Split G. princeps luciferase complementation, luminescence, 4 h; hit rate 0.78% among 360,000; AID 602281; Q00G26+Q8WTS1;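 active = inhibition above the mean inhibition across every tested compound plus 3 SD, cut at about 22% in these data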
PRMT1 FP inh – inhibitors of human PRMT1. Q99873. recombinant PRMT1, activity-based probe fluorescence polarization. inhibition, % at 2.79 µM. hit rate 1.3% among 370,000. AID 652257;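 active = inhibition above about 21% made by adding two undisclosed values, limit read from the data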
LANA-H2B inh – blocks KSHV LANA binding to histone H2A/H2B; AID 2629; cell-free LANA-H2A/H2B peptide, fluorescence polarization; inhibition, % (concentration not given with the values); hit rate 0.6% among 320,000; in the data active = inhibition mostly above about 10%, no sharp cut-off; inactive = mostly below about 6.7%
rCAG RNA binder – r(CAG) repeat RNA binding; TO-PRO-1 dye displacement fluorescence; inhibition, % at 3 µM; hit rate 1.3% among 370,000; AID 651821;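 active = inhibition above the plate cutoff, the mean of all test compounds on that plate plus 3 SD, cut at about 35% in these data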;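 also: higher means more dye released from RNA so lower well fluorescence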
ALR H2O2 inh – blocks human ALR sulfhydryl oxidase activity; purified ALR, DTT oxidation, H2O2 HRP-luminol luminescence; inhibition, % (no concentration beside the values); P55789; hit rate 3.8% among 290,000;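 active = mean replicate inhibition above about 79%, with every replicate also reaching it, limit read from the data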
Rtt109 Vps75 – inhibitors of Candida albicans Rtt109/Vps75 histone acetyltransferase; Q5AAJ8; purified Rtt109/Vps75, ThioGlo CoA-SH fluorescence, 4 h; inhibition, % at 34.9 µM; hit rate 0.16% among 330,000; AID 540336;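 active = inhibition of at least 50% in every replicate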
Target sequence (Q5AAJ8 whole entry, looked up): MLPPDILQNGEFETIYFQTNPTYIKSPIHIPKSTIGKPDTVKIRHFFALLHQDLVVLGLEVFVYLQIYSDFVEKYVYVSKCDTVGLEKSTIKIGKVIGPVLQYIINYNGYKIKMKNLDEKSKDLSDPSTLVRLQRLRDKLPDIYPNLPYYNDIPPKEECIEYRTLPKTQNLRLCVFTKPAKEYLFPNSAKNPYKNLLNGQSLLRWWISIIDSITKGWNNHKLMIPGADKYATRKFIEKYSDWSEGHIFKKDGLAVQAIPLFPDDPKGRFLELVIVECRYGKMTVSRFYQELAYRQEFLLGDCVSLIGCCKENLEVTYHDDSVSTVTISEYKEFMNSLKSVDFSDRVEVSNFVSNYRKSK
Each line names hits and unclear results; the compound was inactive in the other large screens. The list is not random: actives were taken first. Their share in the collection is about 5.9%.

C=CCn1c(N)cc(=O)nc1SCC(=O)Nc1ccc(C(=O)OCC)cc1	ALR H2O2 inh 99
Cc1nc(N)ncc1CCC1OCCO1	none (no result: LANA-H2B inh, ALR H2O2 inh, Rtt109 Vps75)
Cc1ccc(NC(=O)c2cccc(NC(=O)/C=C/c3ccco3)c2)cc1C	none
Cc1ccc(NC(=O)CCCn2c(=S)[nH]c3ccsc3c2=O)cc1C	ALR H2O2 inh 84
Cc1ccc(C(=O)NC(=S)NNC(=O)c2cccc([N+](=O)[O-])c2)cc1	ALR H2O2 inh 99
CO[C@H]([C@H](C)/C=C/N(C)C=O)[C@@H](C)C(=O)CC[C@H](C)[C@H](O)[C@H](C)[C@H]1OC(=O)/C=C/C(C)=C/C[C@H](O)C[C@@H]2C=CC[C@@H](C[C@H](OC)[C@@H](CO)[C@@H](OC)C[C@@H](OC)[C@@H]1C)O2	none (no result: ABHD5 PLIN5 PPI, LANA-H2B inh, rCAG RNA binder, ALR H2O2 inh, Rtt109 Vps75)
O[C@@H](Cc1ccccc1)[C@@H](/C=C/c1ccccc1)NCCc1ccccc1	none (no result: ABHD5 PLIN5 PPI, LANA-H2B inh, ALR H2O2 inh, Rtt109 Vps75)
CCCCC(=O)N(C)c1c(C)nc2ccc(C(=O)N3CCN(C(=O)c4ccco4)CC3)cn12	none (no result: LANA-H2B inh, ALR H2O2 inh, Rtt109 Vps75)
Cc1nn(Cc2ccc(F)cc2)c(C)c1NC(=O)c1cc(-c2ccco2)on1	LANA-H2B inh 13.4 (no result: PRMT1 FP inh, rCAG RNA binder)
COc1ccc(N2CCN(CC(=O)NCc3ccc(Cl)cc3)CC2)cc1	ALR H2O2 inh 89
Cc1ccccc1Nc1c(-c2ccc(N3CCOCC3)cc2)nc2ncccn12	ALR H2O2 inh 98
S=c1[nH]nc(-c2ccc(Cl)cc2Cl)n1-c1ccccc1	none
COc1cccc(C(=O)N[C@H](C(=O)N2CCC[C@H]2C(=O)NCCc2ccccc2Cl)c2ccccc2)c1	none (no result: ABHD5 PLIN5 PPI, LANA-H2B inh, ALR H2O2 inh, Rtt109 Vps75)
COc1ccc(CSc2nnc(C)s2)cc1F	LANA-H2B inh active
CCOC(=O)[C@@H](NC(=O)[C@@H]1CC=C[C@@H]2CCN(Cc3ccc(Cl)cc3)C(=O)[C@@H]21)C(C)C	none (no result: ABHD5 PLIN5 PPI, LANA-H2B inh, rCAG RNA binder, ALR H2O2 inh, Rtt109 Vps75)
Cn1cccc1CC(=O)NNC(=O)Nc1ccc(Cl)cc1	LANA-H2B inh 76
CCC(NC(C)C)C(O)c1ccc(O)c(O)c1 (stereo not given)	ALR H2O2 inh 92.2
NC(=O)NC(=O)C(Nc1ccc(N2CCCCC2)cc1)c1ccccc1 (stereo not given)	ALR H2O2 inh 99
COc1ccc(/C=N/NC(=O)c2ccc(Cn3cc([N+](=O)[O-])cn3)o2)cc1O	none
CC1CN(C(=O)c2cccc(S(=O)(=O)Nc3ccccc3Cl)c2)CC(C)O1 (stereo not given)	none
Cc1cccc(NC(=S)NNC(=O)c2cccc([N+](=O)[O-])c2)c1	none
COC(=O)c1c(C)[nH]c(C(=O)OC(C)C(=O)NC2CCCCC2C)c1C (stereo not given)	none (no result: LANA-H2B inh, ALR H2O2 inh, Rtt109 Vps75)
Clc1cccc(N/N=C/c2ccncc2)c1	ALR H2O2 inh 94.8 (no result: Rtt109 Vps75)
COc1ccc(N2CCN(C(=O)NCc3ccc(OC)c(OC)c3)CC2)cc1	ALR H2O2 inh 89
Cc1ccnc(NC(c2ccccn2)c2c(C)[nH]c3ccccc23)c1 (stereo not given)	ALR H2O2 inh 98
Cc1cc(C)cc(OCc2ccc(C(=O)O)o2)c1	none
CC(C)C[C@H]1CNC(=S)N1C[C@H]1CCCN1C[C@H](Cc1ccc(O)cc1)N1C[C@H](CC(C)C)N(CCc2ccccc2)C1=S	ABHD5 PLIN5 PPI 23 (no result: LANA-H2B inh, ALR H2O2 inh, Rtt109 Vps75)
COc1cc(NC(=O)N2c3ccccc3Sc3ccccc32)c(C(=O)O)cc1OC	ALR H2O2 inh 99
CN(C)c1ccc(/C=N/NC(=O)CCCO)cc1	ALR H2O2 inh 96
O=C(Nc1ccccc1Cl)c1cccc(NC(=O)c2cccs2)c1	LANA-H2B inh 38
O=c1oc(-c2ccccc2)c(-c2ccccc2)c2ccccc12	none (no result: LANA-H2B inh, ALR H2O2 inh)
O=C(NC(=S)Nc1ccc(CN2CCCCC2)cc1)c1cccc(OCc2ccccc2)c1	none
CCCC(=O)NC(c1ccc(N(C)C)cc1)c1ccc2cccnc2c1O (stereo not given)	ALR H2O2 inh 90
CCCCn1c(N)c(N(CCOC)C(=O)CCS(=O)(=O)c2ccc(C)cc2)c(=O)[nH]c1=O	none (no result: LANA-H2B inh, ALR H2O2 inh, Rtt109 Vps75)
CN(C)c1ccc(CNC(=O)C2CCN(S(=O)(=O)c3ccc4c(c3)CCCC(=O)N4)CC2)cc1	ALR H2O2 inh 98
O=C(Nc1cccc(F)c1)O[C@@H]1CC[C@@]23CCCN2C(=O)CCC[C@H]3C1	none (no result: ABHD5 PLIN5 PPI, LANA-H2B inh, rCAG RNA binder, ALR H2O2 inh, Rtt109 Vps75)
COc1ccc(N2CCN(Cc3nnnn3C3CCCCC3)CC2)cc1	none
Cc1cc(C(=O)N2CCCC(C(=O)c3cccc(C(F)(F)F)c3)C2)n[nH]1 (stereo not given)	none
COCCn1c(SCc2ccccc2)nc2c1c(=O)[nH]c(=O)n2C	none
O=C(CN1CCN(c2ccc(F)cc2)CC1)OCc1ccccc1	ALR H2O2 inh 92
CCOC(=O)c1sc(Nc2ccc(OCC)cc2)nc1C	none
Cc1cc(SCc2ccc(Cl)c(Cl)c2)nc(=O)[nH]1	none
CCOc1ccc(S(=O)(=O)Nc2ccc(C(=O)NNC(=O)c3ccncc3)cc2)cc1	none
CCOc1ccc2c(O)csc2c1	PRMT1 FP inh 41
